Test results taken from PubChem BioAssay AID493185 (National Center for Advancing Translational Sciences (NCATS), 2011).
Active and inactive are the calls of the source. Entries that show only a call come without a potency. Calls come from the whole dose curve; as a rule, active = well fitted activation curve with a large enough effect; inconclusive = small, poorly fitted or top-dose-only effect; inactive = no such curve, though single readings can be large or run the other way.

test: Counterscreen for Identifying a Potential Treatment of Ataxia-Telangiectasia: Hit Validation; details: cell-free AlphaLISA/AlphaScreen artifact counterscreen, PBS only, no cells; series mostly up to 76.9 µM
Procedure, shortened: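 Without cells, compounds at up to 76.7 uM final were combined with premixed anti-pKAP1/anti-KAP1 AlphaLISA bead reagents, protease inhibitors and lysis buffer; signal read after 6 hr at 25C to flag assay-platform artifacts.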

| SMILES | Potency |
| --- | --- |
| OC1(CC#CCN2CCCCC2)c2ccccc2-c2ccccc21 | inactive |
| CCNC(=S)N(CCc1c(C)[nH]c2ccccc12)Cc1cccnc1 | inactive |
| CC(C)CC(=O)Nc1c2c(nn1-c1cccc(Cl)c1)CS(=O)C2 (stereo not given) | inactive |
| CCC[C@H]1CCCC/C=C\CCCC(=O)OCCN1C(=O)OC(C)(C)C | inactive |
| S=c1[nH]nc(C2CCCCC2)n1/N=C/c1ccc(Br)cc1 | inactive |
| O=C(C(c1ccccc1)c1ccccc1)N1CC[C@@]2(O)CCCC[C@H]2C1 | inactive |
| FC(F)(F)c1cccc(OCC2CNC(=S)O2)c1 (stereo not given) | inactive |
| O=C1C(Cl)=C(Nc2ccccc2)C(=O)c2ccccc21 | inactive |
| O=C(O)c1ccc(C2Nc3ccccc3C(=O)N2Cc2ccccc2)cc1 (stereo not given) | inactive |
| COc1ccc(-c2nn(C)c(=O)[nH]2)cc1 | inactive |
| O=C(CCCC(=O)N1CCCC1)N1CCCC1 | inactive |
| O=C1C2C3C=CC(CC3)C2C(=O)N1c1cccc(Br)c1 (stereo not given) | inactive |
| CC(=O)Nc1ccc(S(=O)(=O)NCC2(N3CCOCC3)CCCCC2)cc1 | inactive |
| CC1Cc2ccccc2N1C(=O)CSc1nnnn1-c1ccc2c(c1)OCCO2 (stereo not given) | inactive |
| c1ccc(CSc2nnc(-c3ccco3)n2Cc2ccco2)cc1 | inactive |
| NCC(=O)c1cccc2ccc[n+]([O-])c12 | inactive |
| CC(C)CN(CC(C)C)C(=O)c1cc2c(=O)n3ccccc3nc2s1 | inactive |
| Cc1cccc(C)c1NC(=O)COC(=O)c1cc(=O)c2ccccc2o1 | inactive |
| COc1ccc(Nc2cc3n(c(=O)n2)CCc2cc(OC)c(OC)cc2-3)cc1 | inactive |
| NC(=O)C1CCN(Cc2nc3cc(C(F)(F)F)ccc3c(=O)[nH]2)CC1 | inactive |

| SMILES | Potency |
| --- | --- |
| CC(C)CNS(=O)(=O)c1cc(C(=O)O)c(Cl)cc1Cl | inactive |
| COc1ccc(CCNC2=NCCS2)cc1OC | inactive |
| CCOC(=O)c1ccc(-n2c(C)nc3ccc(Br)cc3c2=O)cc1 | inactive |
| COc1cccc(CN2CCN(Cc3cc(OC)c(OC)cc3OC)CC2)c1 | inactive |
| Brc1c(C[n+]2ccccc2)nc2ccccn12 | inactive |
| CCc1oc(C(=O)OC)cc1CSC(=N)N | inactive |
| CCOC(=O)Cc1csc(NC(=O)CSc2nnc(C(C)C)n2C)n1 | inactive |
| Cc1nc2sc(C(N)=O)c(N)c2c2c1CCCC2 | inactive |
| Cc1ccc(NC(=O)NC(=O)N(C(C)C)S(C)(=O)=O)nc1 | inactive |
| NC(=O)c1cc2ccccc2o/c1=N/NC(=O)c1cccc(F)c1 | inactive |
| CCOc1cc(/C=C/c2nc3ccccc3c(=O)[nH]2)ccc1O | inactive |
| CCOC(=O)C1CCN(C(=O)c2cc3cc(Cl)ccc3[nH]2)CC1 | inactive |
| COc1ccc(-c2nn(-c3ccccc3)cc2/C=C/C(=O)O)cc1[N+](=O)[O-] | inactive |
| O=C(O)CCC(=O)NN1C(=O)c2ccccc2NC1c1ccco1 (stereo not given) | inactive |
| O=C1/C(=C/c2ccc(N3CCOCC3)o2)SC(=Nc2ccccc2)N1CCc1c[nH]c2ccccc12 | inactive |
| CC(C)Nc1nc(Oc2ccc(=O)n(-c3ccccc3)n2)nc(N(C)C)n1 | inactive |
| CN(C)C(=O)CN(C)S(=O)(=O)c1ccc(Cl)cc1 | inactive |
| COc1ccc(-n2c(C)cc(=O)[nH]c2=O)cc1 | inactive |
| CNC(=O)/C=C/c1cc(C(=O)c2ccc(Cl)cc2Cl)cn1C | inactive |
| COc1ccccc1C(=O)NC(=O)Nc1cccc(Cl)c1 | inactive |
